The source of these data is PubChem BioAssay (Tox21).

Unmarked numbers belong to inactive results. Records with an inconclusive call do not appear. The source made the active and inactive calls. Unless noted, calls follow the shape of the dose curve; as a rule, active = well fitted curve in the direction sought with a large enough effect in the repeat runs; inconclusive = weak or mixed curves; inactive = no such curve, though single readings can be large; an effect the other way counts as inactive or inconclusive.

Assay [1] concerns the target Nuclear receptor subfamily 1 group I member 3 (Homo sapiens) (UniProt Q14994). As to the kind of experiment: qHTS assay to identify small molecule antagonists of the constitutive androstane receptor (CAR) signaling pathway (AID 1224838).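 Also: HepG2 cells stably expressing hCAR with CYP2B6 luciferase reporter stimulated by CITCO; nearly all actives have a fitted effect of over 40% in size.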 Also: potency is read from the fitted curve at half-maximal effect. The essentials:
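Read-out: ONE-Glo luciferase luminescence after 30 min at room temperature. HepG2-CYP2B6-hCAR double-stable cells, compounds in 15-point titration plus 50 nM CITCO final, 24 h at 37 C/5% CO2.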
(qHTS replaces the single test concentration by a dilution series.)

Assay [2] has the same target. Kind of assay: qHTS assay to identify small molecule agonists of the constitutive androstane receptor (CAR) signaling pathway (AID 1224839). Also: nearly all actives have a fitted effect of over 15% in size. Also: potency is read from the fitted curve at half-maximal effect.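 As to activation: HepG2 cells stably carrying human CAR and a CYP2B6 luciferase reporter; % is scaled to controls: 0 for no effect and ±100 for the full control effect.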 The essentials:
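In this screen, CAR-driven CYP2B6 promoter activity is measured by luminescence in HepG2-CYP2B6-hCAR cells after 24 h with test compounds and 0.75 uM PK11195 (final concentration).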

Assay [3] in a line: qHTS assay to identify small molecule antagonists of the estrogen related receptor signaling pathway with the pleiotropic PPARgamma coactivator (PGC) from Tox21 10K library (AID 1224841; call rule not given here; also: potency is read from the fitted curve at half-maximal effect; actives are mostly falling curves and most rising ones were filed inactive; nearly all actives have a fitted effect of over 50% in size). The essentials:
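Luminescence read-out (One-Glo luciferase reagent, 30 min at room temperature) from PGC/ERR cells exposed to DMSO-dissolved test compounds for 18 h at 37 C; cells, 2,000 per well, had been preincubated 6 h before compound transfer.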

Assay [4] can be described thus: qHTS assay to identify small molecule agonists of the estrogen related receptor signaling pathway with the pleiotropic PPARgamma coactivator (PGC) from Tox21 10K library (AID 1224842). Also: % is scaled to controls: 0 for no effect and ±100 for the full control effect; nearly all actives have a fitted effect of over 15% in size. In short, it runs like this:
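PGC/ERR reporter cells (NTP line) were seeded 2,000 per well, rested 6 h at 37 C/5% CO2, then pin-dosed with compounds in DMSO for 18 h at 37 C; luciferase read by One-Glo luminescence after 30 min at room temperature.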

Assay [5] addresses Thyrotropin receptor (Homo sapiens) (UniProt P16473). Kind of assay: qHTS assay to identify small molecule agonists of the thyroid stimulating hormone receptor (TSHR) signaling pathway (AID 1224843; calls by dose curve; also: nearly all actives have a fitted effect of over 45% in size; also: potency is read from the fitted curve at half-maximal effect; as to activation: % is scaled to controls: 0 for no effect and ±100 for the full control effect). In short, it runs like this:
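Using 15 concentrations per compound in triplicate, cAMP production was monitored in TSHR-HEK293 cells after 30 min compound incubation at RT; HTRF reagents followed, with fluorescence intensity recorded after 1 h.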

A short description of assay [6]: qHTS assay to identify small molecule agonists of the hypoxia (HIF-1) signaling pathway - cell viability counter screen (AID 1224844; calls by dose curve; also: % is scaled to controls: 0 for no effect and ±100 for the full control effect; nearly all actives have a fitted effect of over 50% in size). In short, it runs like this: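 CellTiter-Glo luminescence read-out, 30 min RT, taken in the same wells as the beta-lactamase HRE reporter assay; HRE-bla ME-180 cells, 0.5% dialyzed FBS, 17 hr compound treatment at 37C, 5% CO2.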
Assay [7] can be described thus: qHTS assay to identify small molecule agonists of H2AX (AID 1224845; active = well fitted activation curve with a large enough effect in the signal ratio in the repeat runs, not every such curve was filed as active; the % refers to the signal ratio; also: % is scaled to controls: 0 for no effect and ±100 for the full control effect). The essentials: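 Wild-type CHO-K1 cells plated overnight, then exposed 3 hr at 37C to compounds at 15 concentrations (0.76% DMSO). Lysed, then HTRF anti-pH2AX(S139)-cryptate/anti-H2AX-d2 detection after 24 hr at room temperature; emissions 665 and 620 nm.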
Assay [8] is described as follows: qHTS assay to identify small molecule agonists of the hypoxia (HIF-1) signaling pathway (AID 1224846; active = well fitted activation curve with a large enough effect in the signal ratio in the repeat runs, not every such curve was filed as active; the % refers to the signal ratio; also: % is scaled to controls: 0 for no effect and ±100 for the full control effect). The essentials:
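Beta-lactamase FRET read-out (CCF4-AM substrate) from ME-180 cells carrying an HRE-driven bla reporter, after 17 hrs compound exposure at 37C/5% CO2. Cells were seeded at 2,000 per well in 0.5% dialyzed FBS medium and preincubated 5 hrs.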

Assay [9] in a line: qHTS assay to identify small molecule agonists of H2AX - cell viability counter screen (AID 1224847; calls by dose curve; also: nearly all actives have a fitted effect of over 30% in size; also: potency is read from the fitted curve at half-maximal effect). The essentials: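 Read-out: CellTiter-Glo luminescence, 30 min RT. Cells: wild-type CHO-K1, 1000/well, 10% FBS, plated overnight at 37C. Treatment: 15 concentrations, 3 hr, 37C, 0.76% DMSO.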
A short description of assay [10]: qHTS assay to identify small molecule antagonists of the estrogen related receptor (ERR) signaling pathway from Tox21 library (AID 1224848). Also: potency is read from the fitted curve at half-maximal effect; nearly all actives have a fitted effect of over 50% in size. The essentials: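 Tox21 10K compounds in DMSO tested for ERR pathway antagonism in NTP's ERR cell line; 18 h, 37 C exposure; ONE-Glo luminescence.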
A short description of assay [11]: qHTS assay to identify small molecule agonists of the estrogen related receptor (ERR) signaling pathway from Tox21 library (AID 1224849; calls by dose curve; also: % is scaled to controls: 0 for no effect and ±100 for the full control effect; nearly all actives have a fitted effect of over 15% in size). To be noted: ERR reporter cell line, ONE-Glo luciferase, 18 h; at 92.4 µM (top of the series) unless noted. In short, it runs like this: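 Luminescence readout (ONE-Glo, 30 min RT) after 18 h compound exposure at 37 C of NTP-supplied ERR reporter cells; cells were plated 6 h before compound addition by pin tool.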

Assay [12] is described as follows: qHTS RealTime-Glo MT Cell Viability Assay in HepG2 cells - 24 hour (AID 1224867). Also: % is scaled to controls: 0 for no effect and ±100 for the full control effect; nearly all actives have a fitted effect of over 50% in size. In short, it runs like this:
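Compound treatment began 5 h after plating HepG2 cells (600/well) with NanoLuc luciferase and prosubstrate. Plates stayed at 37 C for 40 h; luminescence was captured at six time points, 0 h through 40 h.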

A short description of assay [13]: A CellTox Green Cytotoxicity Assay to monitor cytotoxicity in HEK293 cells - 0 hour (AID 1224869). The essentials: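 Read-out: fluorescence of a cell-impermeant cyanine dye staining DNA of dead cells, proportional to cytotoxicity. HEK293, 600 cells/well with reagent, compound (23 nL DMSO) added after 5 h; reads at 0, 8, 16, 24, 32, 40 h.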
Assay [14] concerns the target Luciferin 4-monooxygenase (Photinus pyralis) (UniProt P08659). Kind of assay: qHTS assay to identify small molecule inhibitors of firefly luciferase (AID 1224835). Also: nearly all actives have a fitted effect of over 25% in size. Also: potency is read from the fitted curve at half-maximal effect. The essentials: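 Quantitative HTS format; KM concentrations of both substrates. Purified P. pyralis FLuc activity quantified from luminescence images.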
A short description of assay [15]: qHTS assay to identify small molecule agonists of the constitutive androstane receptor (CAR) signaling pathway - cell viability counter screen (AID 1224836). Also: nearly all actives have a fitted effect of over 45% in size. Also: potency is read from the fitted curve at half-maximal effect. The essentials: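 Compound titrations (15 concentrations) went onto HepG2-CYP2B6-hCAR cells 4 h after seeding, alongside PK11195 at a final 0.75 uM; a 23 h, 37 C/5% CO2 incubation preceded CellTiter-Fluor viability measurement.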

Assay [16] can be described thus: qHTS assay to identify small molecule antagonists of the constitutive androstane receptor (CAR) signaling pathway - cell viability counter screen (AID 1224837). Also: % is scaled to controls: 0 for no effect and ±100 for the full control effect; nearly all actives have a fitted effect of over 45% in size. The essentials: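 Read-out: CellTiter-Fluor fluorescence after 23 hr at 37 C/5% CO2. Cells: HepG2 double-stable for hCAR and CYP2B6-2.2kb. Compounds tested at 15 concentrations in the presence of CITCO, final concentration 50 nM.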

A short description of assay [17]: qHTS assay to identify small molecule antagonists of the estrogen related receptor signaling pathway with the pleiotropic PPARgamma coactivator (PGC) from Tox21 10K library - cell viability counter screen (AID 1224840; active = well fitted cell-killing curve with a large enough effect in the repeat runs, not every such curve was filed as active; also: nearly all actives have a fitted effect of over 40% in size; also: potency is read from the fitted curve at half-maximal effect). The essentials: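 Fluorescence read-out of CellTiter-Fluor viability reagent, added after cells had been exposed to compound in DMSO for 17.5 h at 37 C; 30 min development at 37 C/5% CO2. Cells: PGC/ERR line, 2,000/well.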

Assay [18] in a line: qHTS RealTime-Glo MT Cell Viability Assay in HEK293 cells - 32 hour (AID 1224868). Also: nearly all actives have a fitted effect of over 50% in size. Also: potency is read from the fitted curve at half-maximal effect. In short, it runs like this:
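Quantitative high-throughput screen of the Tox21 10K library in HEK293: cells and RealTime-Glo reagents plated together, compound added at 5 h, luminescence monitored through 40 h at 37 C.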

Sequence of Nuclear receptor subfamily 1 group I member 3 (Homo sapiens) (Q14994 whole entry, looked up): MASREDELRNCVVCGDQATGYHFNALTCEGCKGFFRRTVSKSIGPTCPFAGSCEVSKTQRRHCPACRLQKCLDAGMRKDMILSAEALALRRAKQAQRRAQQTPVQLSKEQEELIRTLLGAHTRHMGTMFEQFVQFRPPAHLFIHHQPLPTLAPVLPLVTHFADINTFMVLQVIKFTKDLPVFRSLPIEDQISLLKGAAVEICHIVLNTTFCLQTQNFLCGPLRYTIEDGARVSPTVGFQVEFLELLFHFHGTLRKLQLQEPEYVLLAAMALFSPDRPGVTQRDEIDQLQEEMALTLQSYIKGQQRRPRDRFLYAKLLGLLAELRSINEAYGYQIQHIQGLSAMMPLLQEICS
Sequence of Luciferin 4-monooxygenase (Photinus pyralis) (P08659 whole entry, looked up): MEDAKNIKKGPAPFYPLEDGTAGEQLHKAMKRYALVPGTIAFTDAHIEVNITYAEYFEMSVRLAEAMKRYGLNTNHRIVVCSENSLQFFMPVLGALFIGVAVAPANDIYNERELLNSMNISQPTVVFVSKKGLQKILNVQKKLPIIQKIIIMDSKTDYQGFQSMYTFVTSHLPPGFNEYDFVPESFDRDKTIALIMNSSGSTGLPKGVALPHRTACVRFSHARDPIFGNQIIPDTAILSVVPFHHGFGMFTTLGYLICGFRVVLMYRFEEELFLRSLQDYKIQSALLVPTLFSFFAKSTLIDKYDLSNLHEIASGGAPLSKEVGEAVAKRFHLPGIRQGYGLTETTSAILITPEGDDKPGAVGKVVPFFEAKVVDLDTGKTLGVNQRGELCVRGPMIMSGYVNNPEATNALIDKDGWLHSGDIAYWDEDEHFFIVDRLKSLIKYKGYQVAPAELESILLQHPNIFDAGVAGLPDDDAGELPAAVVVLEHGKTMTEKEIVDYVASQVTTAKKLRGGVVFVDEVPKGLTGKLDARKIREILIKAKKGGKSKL
Sequence of Thyrotropin receptor (Homo sapiens) (P16473 whole entry, looked up): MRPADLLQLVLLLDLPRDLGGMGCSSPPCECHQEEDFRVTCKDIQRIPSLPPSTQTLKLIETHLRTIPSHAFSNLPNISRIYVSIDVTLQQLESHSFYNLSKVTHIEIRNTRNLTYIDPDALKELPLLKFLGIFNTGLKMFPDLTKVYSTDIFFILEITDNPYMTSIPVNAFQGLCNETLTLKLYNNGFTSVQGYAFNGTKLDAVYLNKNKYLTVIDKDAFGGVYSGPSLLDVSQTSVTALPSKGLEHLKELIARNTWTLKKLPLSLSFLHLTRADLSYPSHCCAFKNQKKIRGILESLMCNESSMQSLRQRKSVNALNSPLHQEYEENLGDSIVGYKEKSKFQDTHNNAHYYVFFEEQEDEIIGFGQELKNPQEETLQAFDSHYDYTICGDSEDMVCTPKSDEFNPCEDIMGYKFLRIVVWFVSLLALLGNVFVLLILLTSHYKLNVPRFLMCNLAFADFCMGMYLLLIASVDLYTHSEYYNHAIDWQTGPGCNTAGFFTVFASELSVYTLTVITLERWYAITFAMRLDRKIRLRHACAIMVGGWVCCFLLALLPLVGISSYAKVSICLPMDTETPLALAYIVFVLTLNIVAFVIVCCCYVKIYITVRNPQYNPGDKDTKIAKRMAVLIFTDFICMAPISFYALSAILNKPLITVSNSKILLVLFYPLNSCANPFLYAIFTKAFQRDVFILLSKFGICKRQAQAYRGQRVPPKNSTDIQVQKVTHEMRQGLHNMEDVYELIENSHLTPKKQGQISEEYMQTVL

For `N#Cc1cc(I)c(O)c(I)c1`, the Potency in [1] is 61.1 µM (active); in [3], 30.6 µM (active); in assay [9], 28.4 µM (active); in [10], 24.3 µM (active). For the same compound, the Potency entry in [2], in [4], in assay [5], in assay [6], in assay [7] and in [12] was “inactive” in each case. Also, in [13], the Potency result is “inactive”. In assay [8], the call was inactive. Also, the activity change, positive = activation in assay [11] was -66.8%.

As for `ClCC(Br)CBr` (stereo unspecified), the Potency result in assay [14], in assay [15], in assay [16], in assay [17], in [5] and in assay [7] was “inactive” throughout. Further, the Potency result in assay [9], in assay [12], in [18] and in assay [13] was “inactive” each time. Also, in [8], the compound was called inactive.

For `CCCN(CCC)c1c([N+](=O)[O-])cc(S(C)(=O)=O)cc1[N+](=O)[O-]`, the Potency entry in [14], in assay [15], in assay [16], in assay [17], in [4] and in assay [6] was “inactive” each time. The Potency entry in assay [7], in assay [9] and in assay [12] was “inactive” in each case. Further, the result in assay [8] was inactive. In addition, the activity change, positive = activation in assay [11] was -24.5%. Also, in [18], the Potency was 13.8 µM (active).

With `CCCN(CC1CC1)c1c([N+](=O)[O-])cc(C(F)(F)F)cc1[N+](=O)[O-]`, the Potency result in assay [14], in assay [15], in assay [16], in assay [17], in assay [6] and in assay [7] was “inactive” in each case. In addition, the Potency entry in [9], in assay [12], in assay [18] and in assay [13] was “inactive” throughout. Moreover, in [5], the Potency is 6.86 µM (active). The compound was classed as inactive in assay [8].

Turning to `Nc1ccc([N+](=O)[O-])cc1[N+](=O)[O-]`, the Potency entry in assay [14], in [2], in assay [17], in assay [5], in assay [6] and in [7] was “inactive” in each case. In addition, the Potency result in assay [12] and in assay [13] was “inactive” each time. Also, the result in assay [8] was inactive.

In the case of `O=C(Nc1ccccc1)Nc1ccnc(Cl)c1`, the Potency is 15.9 µM (active) in [14]; 48.6 µM (active) in [15]; 61.1 µM (active) in [17]; 24.3 µM (active) in assay [10]; 19.5 µM (active) in assay [18]. Also, the Potency result in assay [4], in [6], in [7] and in assay [12] was “inactive” in each case. Further, the activity change, positive = activation in assay [11] was -55.6%.

Consider `OC(c1ccc(Cl)cc1)(c1ccc(Cl)cc1)c1cccnc1`, for which the Potency result in assay [14], in [15], in [16], in assay [4], in [7] and in [13] was “inactive” in each case. In addition, the Potency in assay [3] is 61.1 µM (active); in assay [5], 30.6 µM (active); in assay [10], 48.6 µM (active). In addition, the activity change, positive = activation in assay [11] was -55.6%.

For `C#CCOC(C(=O)OCCN(C)C)(c1ccccc1)c1ccccc1`, the Potency result in assay [14], in assay [15], in assay [16], in [17], in [6] and in assay [7] was “inactive” each time. The Potency entry in assay [9], in assay [12], in assay [18] and in assay [13] was “inactive” throughout. Besides, the compound was called inactive in assay [8].

With `C=CC[C@]1(O)CC[C@H]2[C@@H]3CCC4=CC(=O)CCC4=C3C=C[C@@]21C`, the Potency entry in [14], in assay [17], in assay [4] and in assay [13] was “inactive” in each case. Besides, the Potency in assay [9] was 39.1 µM (active); in [18], 16.9 µM (active). Moreover, the activity change, positive = activation in assay [11] was -61.2% [at 42.5 µM].

Turning to `Cc1c(F)c(F)c(COC(=O)C2C(/C=C(\Cl)C(F)(F)F)C2(C)C)c(F)c1F` (stereo unspecified), the Potency entry in assay [14], in [15], in assay [16], in [17], in [7] and in assay [12] was “inactive” each time. The Potency entry in assay [18] was “inactive”. Also, in assay [8], the compound was called inactive.

Take `CCOP(=O)(OCC)O/C(=C/Cl)c1ccc(Cl)cc1Cl`: the Potency entry in assay [14], in assay [1], in assay [4], in [6], in assay [7] and in assay [12] was “inactive” throughout. Further, in assay [13], the Potency entry is “inactive”. Further, the Potency was 27.3 µM (active) in [2], 2.73 µM (active) in assay [3], 6.86 µM (active) in [10] and 21.9 µM (active) in assay [18]. The call in assay [8] was inactive. In [11], the activity change, positive = activation was -61.6%.
